According to PubChem BioAssay (Tox21):
Results filed as inconclusive are left out. Activity calls are given as the source filed them. Unless noted, calls come from the whole dose curve; as a rule, active = well fitted curve in the direction sought with a large enough effect in the repeat runs; inconclusive = weak or mixed curves; inactive = no such curve, though single readings can be large; an effect the other way counts as inactive or inconclusive.

Columns and labels:
[1] = qHTS assay for small molecule agonists of the p53 signaling pathway (AID 651631; calls by dose curve; note: nearly all actives have a fitted effect of over 15% in size)
Outline: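 Stably transfected HCT-116 cells (beta-lactamase behind p53 response elements) get compounds after a 5 h settling period; 16 h later at 37 °C, FRET substrate is loaded and fluorescence read after 2 h.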

[2] = qHTS assay for small molecules that induce genotoxicity in human embryonic kidney cells expressing luciferase-tagged ATAD5 (AID 651632); note: nearly all actives have a fitted effect of over 15% in size
Outline: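 DMSO vehicle served as the control. HEK293T reporter cells, 16 hr at 37C, then 30 min Amplite at room temperature; ATAD5 induction is measured as luciferase activity.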

[3] = qHTS assay for small molecule agonists of the p53 signaling pathway - cell viability (AID 651633; calls by dose curve;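 note: p53RE-bla HCT reporter cells with a stable beta-lactamase p53 reporter; series mostly up to about 83 µM; nearly all actives have a fitted effect of over 30% in size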)
Outline: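 p53RE-bla cells were treated with compound for 16 hours at 37 C. Cytotoxicity was then measured as CellTiter-Glo luminescence after 30 min at room temperature.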

[4] = qHTS assay for small molecules that induce genotoxicity in human embryonic kidney cells expressing luciferase-tagged ATAD5 - cell viability (AID 651634; calls by dose curve; note: nearly all actives have a fitted effect of over 25% in size)
Outline: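 Here HEK293T cells with the ATAD5 luciferase reporter are incubated with test compounds for 15.5 hr, and cytotoxicity is then gauged by measuring protease activity in live cells using fluorescence.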

[5] = qHTS assay for small molecule disruptors of the mitochondrial membrane potential - cell viability (AID 720634; calls by dose curve;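 note: human HepG2 liver cancer cells; series mostly up to about 83 µM; nearly all actives have a fitted effect of over 20% in size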)
Outline: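 Viability of HepG2 cells is scored from ATP content by luminescence; cells are exposed to compound for 1 hr at 37 C and 5% CO2, then dosed with m-MPI dye before the CellTiter-Glo reagent.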

[6] = qHTS assay for small molecule disruptors of the mitochondrial membrane potential (AID 720635)
Outline: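 HepG2 cells exposed to compound 1 hr at 37C, then Mito-MPS dye 30 min. Ratio read of aggregate (540/590 nm) versus monomer (490/535 nm) fluorescence.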

[7] = qHTS assay to test for compound auto fluorescence at 590 nm (red) in HepG2 cells (AID 720674)
Outline: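 Fluorescence at 590 nm emission following 540 nm excitation was recorded from HepG2 wells one hour after compound transfer, with DMSO-only wells as vehicle and Rose Bengal sodium equivalency as the scale.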

[8] = qHTS assay to test for compound auto fluorescence at 535 nm (green) in HepG2 cells (AID 720675)
[9] = qHTS assay to test for compound auto fluorescence at 460 nm (blue) in HEK293 cells (AID 720678)
Outline: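 HEK293 cells (2,000 per well, medium with 10% dialyzed FBS) attached for 4-5 hr at 37C, then received compound and stood overnight at 37C, 5% CO2. Blue fluorescence was read at Ex/Em 405/460 nm and expressed relative to triamterene.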

[10] = qHTS assay to test for compound auto fluorescence at 590 nm (red) in HEK293 cells (AID 720679)
Outline: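 HEK293 cells (2,000/well, medium with 10% dialyzed FBS) attached for 4-5 hr at 37C, received 23 nL compound and were incubated overnight at 37C, 5% CO2. Red fluorescence was then read at 540/590nm Ex/Em, referenced to Rose Bengal sodium.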

[11] = qHTS assay to test for compound auto fluorescence at 535 nm (green) in HEK293 cells (AID 720680)
[12] = qHTS assay to test for compound auto fluorescence at 460 nm (blue) in HEK293 cell free culture (AID 720681)
Outline: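 Compounds were added to cell-free DMEM with 10% FBS and fluorescence read directly. The blue channel used 405 nm excitation and 460 nm emission, with triamterene as the reference fluorophore.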

[13] = qHTS assay to test for compound auto fluorescence at 535 nm (green) in HEK293 cell free culture (AID 720682)
Outline: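 Using fluorescein as calibrant, autofluorescence was quantified at 485/535 nm in cell-free DMEM containing 10% FBS after pintool addition of compound or vehicle.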

[14] = qHTS assay to test for compound auto fluorescence at 590 nm (red) in HEK293 cell free culture (AID 720683)
Outline: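 Cell-free wells of DMEM with 10% FBS received compound, and intrinsic fluorescence was read at excitation/emission 540/590 nm. Values expressed as equivalence to Rose Bengal sodium.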

[15] = qHTS assay to test for compound auto fluorescence at 590 nm (red) in HepG2 cell free culture (AID 720684)
Outline: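 Auto fluorescence equivalency versus Rose Bengal sodium, red channel Ex/Em 540/590 nm; compounds in cell-free MEM/10% FBS; DMSO vehicle control.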

[16] = qHTS assay to test for compound auto fluorescence at 460 nm (blue) in HepG2 cell free culture (AID 720685)
Outline: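 Cell-free plates of MEM plus 10% FBS received 23 nL compound or DMSO vehicle; blue-channel (405/460 nm) intensity scored against triamterene as reference fluorophore.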

[17] = qHTS assay to test for compound auto fluorescence at 535 nm (green) in HepG2 cell free culture (AID 720686)
[18] = qHTS assay to test for compound auto fluorescence at 460 nm (blue) in HepG2 cells (AID 720687)
Outline: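 HepG2 cells in MEM with 10% FBS, attached overnight at 37 C, were exposed to compound or DMSO for 1 hr at 37 C, 5% CO2. Blue fluorescence was read at 405/460 nm, with triamterene as reference fluorophore.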

[19] = target: Glucocorticoid receptor (Homo sapiens) (UniProt P04150); assay: qHTS assay to identify small molecule agonists of the glucocorticoid receptor (GR) signaling pathway (AID 720691; active = well fitted activation curve with a large enough effect in the signal ratio in the repeat runs, not every such curve was filed as active; the % refers to the signal ratio)
Glucocorticoid receptor (Homo sapiens), sequence (P04150 whole entry, looked up): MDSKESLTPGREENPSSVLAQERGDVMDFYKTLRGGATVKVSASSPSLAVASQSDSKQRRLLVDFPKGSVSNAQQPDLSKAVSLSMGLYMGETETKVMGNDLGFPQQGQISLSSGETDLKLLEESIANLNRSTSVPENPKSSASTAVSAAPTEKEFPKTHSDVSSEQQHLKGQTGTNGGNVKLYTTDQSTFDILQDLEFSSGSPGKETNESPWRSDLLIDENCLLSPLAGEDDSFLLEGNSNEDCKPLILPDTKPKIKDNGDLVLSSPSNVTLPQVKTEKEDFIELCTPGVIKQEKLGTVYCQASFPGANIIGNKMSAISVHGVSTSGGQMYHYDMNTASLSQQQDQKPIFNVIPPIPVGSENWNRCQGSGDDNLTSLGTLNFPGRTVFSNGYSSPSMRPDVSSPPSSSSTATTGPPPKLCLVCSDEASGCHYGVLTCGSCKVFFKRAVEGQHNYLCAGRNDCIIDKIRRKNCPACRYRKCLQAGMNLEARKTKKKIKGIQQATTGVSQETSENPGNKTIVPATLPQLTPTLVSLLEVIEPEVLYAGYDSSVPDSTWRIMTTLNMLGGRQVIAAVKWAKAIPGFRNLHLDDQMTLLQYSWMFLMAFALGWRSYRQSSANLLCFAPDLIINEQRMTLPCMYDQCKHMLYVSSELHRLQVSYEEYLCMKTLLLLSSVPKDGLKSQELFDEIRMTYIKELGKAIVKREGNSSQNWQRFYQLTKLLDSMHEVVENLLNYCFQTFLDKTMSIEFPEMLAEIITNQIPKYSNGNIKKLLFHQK
Outline: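 Compounds in DMSO, alongside positive controls, were added to GR-bla HeLa reporter cells and incubated 18 h at 37 C; GRE-driven beta-lactamase was detected by fluorescence after 2 h with FRET substrate at room temperature.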

[20] = target: Glucocorticoid receptor (Homo sapiens) (UniProt P04150); assay: qHTS assay to identify small molecule antagonists of the glucocorticoid receptor (GR) signaling pathway (AID 720692; active = well fitted inhibition curve with a large enough effect in the signal ratio in the repeat runs, not every such curve was filed as active; the % refers to the signal ratio)
Outline: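 In a 1536-well cell format, compounds were added 4 h after seeding GR-bla HeLa cells, together with dexamethasone at 5 nM final; reporter activity was measured by FRET-substrate fluorescence following 18 h at 37 C.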

Measured: Potency

Nc1nc(N)c(-c2ccccc2)s1
inactive: all assays above

CCCC(C)C
not listed: [19]
inactive: all other assays above

CCOC(=O)CC(=O)c1cc(F)c(Cl)nc1Cl
not listed: [6]
inactive: all other assays above

NCCCOCCOCCOCCCN
inactive: all assays above

COCCO
not listed: [6]
inactive: all other assays above

Nc1nc(CC(=O)O)cs1
not listed: [6] | [19] | [20]
inactive: all other assays above

Cc1cccc(C(C)(C)C)c1O
not listed: [6]
inactive: all other assays above

O=C(c1ccc(O)cc1)c1ccc(O)cc1
not listed: [6]
inactive: all other assays above

CC1(C)[C@H]2CC[C@]1(C)[C@H](O)C2
not listed: [12] | [13]
inactive: all other assays above

COc1ccccc1OC(=O)Oc1ccccc1OC
not listed: [6]
inactive: all other assays above

CCOC(=S)SSC(=S)OCC
not listed: [6] | [19]
inactive: all other assays above

CC(=O)CC(=O)c1ccccc1
not listed: [6] | [7] | [16]
inactive: all other assays above

N#Cc1c(F)cccc1F
not listed: [6] | [13]
inactive: all other assays above

Cl/C(=C\n1cncn1)c1ccc(Cl)cc1Cl
not listed: [6] | [17] | [19] | [20]
inactive: all other assays above
